Bioassay records from PubChem.
HCMV antiviral – human cytomegalovirus inhibition; HFF cells, HCMV-luciferase reporter, 72 h; active compounds read low; activity change, negative = inhibition, % at 57.5 µM; 410,000 compounds, 4.5% hits; in the data active = activity change below about -60%; inconclusive = no clear call, values can overlap the other calls; inactive = above about -39%
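Human foreskin fibroblasts infected with luciferase-reporter HCMV at MOI 1 PFU/cell, compounds at two doses. Luciferase measured 72 h post infection; normalized to buffer-only basal and Salinomycin (10uM) controls.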
Pf growth 48h – P. falciparum growth inhibition at 48 hours (one generation) | 310,000 compounds, 5.9% hits | Potency, µM (series often up to 28.7 µM), hits mostly inhibitors | P. falciparum luciferase growth in erythrocytes, 48 h | AID 504832
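In quantitative HTS format, infected erythrocytes bearing luciferase-reporter parasites were treated for a single generation at 37 C. Luminescence after adding detection reagent served as the growth measure.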
HCV inh – HCV inhibition; Huh7.5.1 HCVcc-Cre infection, luciferase reporter, 44 h; 340,000 compounds, 3.4% hits; Potency, µM (titrated, usually from 41.8 µM), most hits filed as inhibitors
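Seed cells (1,000/well) for 4 h; treat with compound and infect with HCVcc-Cre, moi about 0.5. Incubate 44 h, then detect luciferase activity.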
LASV entry inh – inhibitors of Lassa virus binding or cell entry; AID 540256; Lassa virus pseudotype entry inhibition, cell reporter; Potency, µM (series often up to 37.9 µM), most hits filed as inhibitors; 300,000 compounds, 1.2% hits; calls by dose curve; tested in HEK293 cells; also: nearly all actives have a fitted effect of over 50% in size
Marburg entry inh – inhibitors of Marburg virus binding or cell entry | 300,000 compounds, 1.8% hits | Potency, µM (doses to about 37.8 µM), usual class: inhibitors | Marburg virus pseudotyped entry inhibition, cell reporter; calls by dose curve; tested in HEK293 cells
Pf growth 96h – inhibits malaria parasite growth, 96 h. P. falciparum luciferase reporter growth, 96 h. Potency, µM (series often up to 28.7 µM), actives largely listed as inhibitors. 320,000 compounds, 6.9% hits. AID 504834
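P. falciparum expressing integrated firefly luciferase grown in erythrocytes (2% hematocrit, 0.05% parasitemia final) with compounds for 96 hours at 37 C, 5% CO2. Growth inhibition read as loss of luminescence after adding luciferase detection reagent.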
Each line names hits and unclear results; the compound was inactive in the other large screens. In the library only some 14% were active in any assay of this set; here they are far more common. Unless noted, calls follow the shape of the dose curve; as a rule, active = well fitted inhibition curve with a large enough effect; inconclusive = small, poorly fitted or top-dose-only effect, or another doubt; inactive = no such curve, though single readings can be large or run the other way.

N#CC1C(=O)N=C(SCC(=O)c2ccc(Br)cc2)N=C1c1cccs1 (configuration not stated)	none (no result: HCMV antiviral, Pf growth 48h, HCV inh, LASV entry inh, Pf growth 96h)
COCCN(Cc1cn[nH]c1-c1ccc2cc(OC)ccc2c1)C(C)C	Marburg entry inh inconclusive, Pf growth 96h 12µM
COc1ccccc1N1CCN(CC(=O)Nc2ccccc2C(=O)NC(C)c2ccccc2)CC1 (configuration not stated)	Pf growth 48h 11.7µM, HCV inh inconclusive, LASV entry inh inconclusive, Marburg entry inh inconclusive, Pf growth 96h inconclusive
Cc1ccc2cc(C(c3nnnn3C(C)(C)C)N3CCCC3)c(=O)[nH]c2c1C (configuration not stated)	Pf growth 48h 3.3µM (no result: HCMV antiviral, HCV inh, LASV entry inh, Pf growth 96h)
Cc1ccc(/C=C/c2onc(C)c2S(=O)(=O)N2CCC(C(=O)Nc3ccc(C)c(N(C)C)c3)CC2)cc1	none (no result: Pf growth 48h, HCV inh, Marburg entry inh, Pf growth 96h)
COc1ccc(C(=O)N2CCc3cc(OC)c(OC)cc3C2COc2ccccc2OC)cc1 (configuration not stated)	LASV entry inh inconclusive (no result: Pf growth 48h, HCV inh, Marburg entry inh, Pf growth 96h)
CS(=O)(=O)N1CCN(c2ccccc2NC(=O)c2ccc(Cl)cc2)CC1	none
Nc1nccc(C#Cc2cncnc2Nc2ccc(OCc3cccc(F)c3)c(Cl)c2)n1	LASV entry inh 17.7µM (no result: HCMV antiviral, Pf growth 48h, HCV inh, Marburg entry inh, Pf growth 96h)
C[C@H](CO)N1C[C@H](C)[C@@H](CN(C)C)Oc2c(NS(=O)(=O)c3cn(C)cn3)cccc2C1=O	none (no result: Pf growth 48h, LASV entry inh, Marburg entry inh, Pf growth 96h)
OCc1cc(CO)c(O)c(CCc2ccccc2)n1	Pf growth 96h 4.7µM (no result: Pf growth 48h)
COC(=O)C(C(=O)OC)c1ccccc1NC(=O)OCc1ccccc1	none (no result: Pf growth 48h, HCV inh, LASV entry inh, Marburg entry inh, Pf growth 96h)
Cc1nc2c3ccccc3n(CCN3CCCCC3)c2s1	none (no result: HCMV antiviral, LASV entry inh, Pf growth 96h)
NS(=O)(=O)c1ccc(NC(=O)C2CCCO2)cc1 (configuration not stated)	none (no result: Pf growth 96h)
COc1ccc(NC(=S)N(CCCN2CCCC2)Cc2cccn2Cc2ccc(Cl)cc2)cc1Cl	HCMV antiviral -79, Pf growth 48h inconclusive, HCV inh inconclusive (no result: LASV entry inh, Marburg entry inh)
COc1ccc(NC(=O)N2CCN(c3ccc([N+](=O)[O-])cc3)CC2)cc1OC	HCV inh 10µM, LASV entry inh inconclusive, Marburg entry inh inconclusive, Pf growth 96h inconclusive
COc1ccc(S(=O)(=O)Nc2ccc3cn[nH]c3c2)cc1C	Marburg entry inh inconclusive
Cc1cccc(CNC(=O)c2oc3c(c2C)-c2nn(Cc4ccccc4Cl)cc2CC3)c1	none (no result: Pf growth 48h, HCV inh, Marburg entry inh, Pf growth 96h)
Cc1ccc(S(=O)(=O)N2CCOC2CNC(=O)C(=O)NCCCN2CCOCC2)cc1 (configuration not stated)	HCMV antiviral -61 (no result: LASV entry inh, Marburg entry inh)
Cc1occc1C(=O)N1CCN(C(c2ccccc2)c2ccccc2)CC1	Pf growth 48h 1.31µM, Marburg entry inh inconclusive
CN(Cc1cnn(-c2ccccc2)c1)C(=O)c1cccc(S(=O)(=O)Nc2ccccc2F)c1	none (no result: Pf growth 48h, HCV inh, LASV entry inh, Marburg entry inh, Pf growth 96h)
CCCCCC(=O)N/N=C(\C)c1ccc(NC(=O)c2ccco2)cc1	LASV entry inh 3.5µM
Oc1ccccc1C=NNC(=S)NC1CC2C=CC1C2 (configuration not stated)	HCMV antiviral -70.6 (no result: Pf growth 48h, HCV inh, LASV entry inh, Marburg entry inh, Pf growth 96h)
CCN(CC)c1ncnc2c1ncn2[C@H]1CN(Cc2ccc(OC)cc2)C[C@@H](CO)O1	none (no result: Pf growth 48h, HCV inh, LASV entry inh, Marburg entry inh, Pf growth 96h)
Cc1cc2n(n1)CCCN2C(=O)Nc1cccc(C)c1C	none (no result: Pf growth 48h, HCV inh, Marburg entry inh, Pf growth 96h)
CCCc1ccc(OCc2nc(-c3ccc(NC(=O)c4cccs4)cc3)no2)cc1	HCMV antiviral inconclusive, Pf growth 48h 1.9µM, Marburg entry inh inconclusive, Pf growth 96h inconclusive
CCN(CC)CCCNC(=O)C1CCN(c2ncnc3c2sc2cccc(F)c23)CC1	Pf growth 48h inconclusive, HCV inh inconclusive, Pf growth 96h 1.9µM (no result: LASV entry inh, Marburg entry inh)
O=C(Nc1ccc(F)cc1)Nc1csc2c1CCCC2	none (no result: Pf growth 48h, HCV inh, LASV entry inh, Pf growth 96h)
CCCc1ccc(OCc2nc(-c3ccc(NC(=O)c4ccco4)cc3)no2)cc1	HCMV antiviral inconclusive, Pf growth 48h inconclusive, LASV entry inh 10µM, Marburg entry inh inconclusive, Pf growth 96h inconclusive
